SMILES strings stand for the structures. Records with an inconclusive call do not appear. The source made the active and inactive calls. Rule for the calls: active = hit-call score of the fitted dose curve at least 0.9, where 1 is the maximum; inconclusive = response in the unintended direction; inactive = score below 0.9.

The subject of the assay is Sodium/Iodide Symporter (NIS), SLC5A5 (gene 6528). The assay is described as follows: CPHEA_Stoker_NIS_Inhibition_RAIU: CPHEA's Radioactive Iodide Uptake (RAIU) Assay for Sodium/Iodide Symporter (NIS) Inhibition, Stoker and Laws Labs (AID 2283841). The method, then:
CPHEA_Stoker_NIS is a cell-based, single-readout assay that uses hNIS-HEK293T-EPA, a novel human kidney cell line expressing human NIS, with measurements taken at 2 hours after chemical dosing in a 96-well plate. This radioactive iodide uptake (RAIU) assay is used to identify inhibitors of NIS-mediated iodide uptake. A parallel cytoxicity assay (Cell Titer Glo, Promega) was also run in the same cell line.CPHEA_Stoker_NIS_Inhibition_RAIU is one of 2 assay components measured from the CPHEA_Stoker_NIS assay. It is designed to make measurements of radioactive substrate uptake to understand transporter function, as detected with 125-i signals by MicroBeta radioactivity plate reader technology.Data from the assay component CPHEA_Stoker_NIS_Inhibition_RAIU was analyzed at the endpoint, CPHEA_Stoker_NIS_Inhibition_RAIU, in the positive analysis fitting direction relative to DMSO as the negative control and baseline of activity. Measures of radioactive substrate uptake for loss-of-signal activity can be used to understand the effects on transporter function at the pathway level as they relate to the sodium-iodide symporter, gene SLC5A5. To generalize the intended target to other relatable targets, this assay endpoint is annotated to the transporter intended target family, where the subfamily is sodium-iodide symporter (NIS).
hNIS-HEK293T-EPA cells were seeded with a MultiFlo FX dispenser (BioTek, Winooski, VT) into ScintiPlate-96 microplates (Perkin Elmer, Waltham, MA) at a density of 4.0x10^4 cells per well in 200uL growth media and incubated for 40 hours before experimentation. On day of the assay, carrier-free 125I (Perkin-Elmer, Waltham, MA; specific activity: 17.4Ci/mg) was diluted with Hanks' balanced salt solution (Sigma, St. Louis, MO) supplemented with 10mM HEPES (uptake buffer; pH 7.4) at 5uCi/mL (288pg 125I/mL uptake buffer; 2.30nM). The assay was initiated by washing cells twice with 200uL uptake buffer using a 96-well Tecan HydroSpeed plate washer (Tecan, Mannedorf, Switzerland). Uptake buffer (59.7uL) was then added back to each well. Chemical samples (350nL at 200X) were administered using the HDR tool as previously described to achieve a 1X chemical/0.5% final DMSO concentration with subsequent addition of 10uL of 125I dilution (final [125I]: 329pM; 2.88pg/well) for a final reaction volume of 70uL/well. Cells were incubated at room temperature for 2 hours and then washed twice with 200uL ice cold uptake buffer. All uptake buffer was aspirated from wells, plates were sealed, and read on a MicroBeta2 plate reader (Perkin Elmer, Waltham, MA) using a detection protocol to measure CPM corresponding to intracellular 125I concentration. Each chemical concentration (0.001, 0.01, 0.1, 1.0, 10, and 100uM) was assayed in triplicate with three independent biological replicate plates (3 sequential cell passages). Additionally, a concentration response of NaClO4 (0.001, 0.01, 0.1, 1.0, 10, and 100uM) served as a positive control inhibition curve on each RAIU assay plate. DMSO control wells were assayed on each plate as a measure of maximum iodide uptake for normalization and determination of intra- and inter-assay variation. (Toxicol In Vitro, 2017, 40:66-78).
A word on the AC50: it is the concentration at which the activity in the assay is half-maximal. As for `CN(C)c1ccc(C(=C2C=CC(=[N+](C)C)C=C2)c2ccc(N(C)C)cc2)cc1`, the AC50 is 17.4 µM (active).
For `CCCCCCCCCCCC[N+](C)(C)C`, the result was inactive.
In the case of `CN1C(=O)N(c2ccccc2Br)Cc2cnc(Nc3ccc4c(c3)OCC(CO)O4)nc21` (stereo not given), the result was inactive.
Consider `CC/C(=C(/CC)c1ccc(O)cc1)c1ccc(O)cc1`, for which the result was inactive.
Same read-out and setting: the entry for `Cc1c2ccccc2c(C)c2c1ccc1ccccc12` is “inactive”.
Consider `COc1cc(C(=O)NC2CCN(C)CC2)ccc1Nc1ncc2c(n1)N(C1CCCC1)CC(F)(F)C(=O)N2C`, for which the outcome was inactive.
Take `O=C(O)Cc1cc(I)c(Oc2ccc(O)c(I)c2)c(I)c1`: the AC50 was 88.5 µM (active).
On to `O=C1c2ccccc2C(=O)N1CCc1noc(-c2ccc(CN3CCCCCC3)s2)n1`, for which the result was inactive.
Turning to `CC(C)(c1cc(Br)c(O)c(Br)c1)c1cc(Br)c(O)c(Br)c1`, the AC50 was 82.4 µM (active).
Still for that read-out and setting: for `CC(C)(C)c1csc(-c2cc3cc(OCc4ccccc4CC(=O)O)ccc3o2)n1` the value was 50 µM (active).
Regarding `Clc1cc(Cl)c2c(c1)N=C1CCCCCN1C2`, the outcome was inactive.
Take `CCOC(=O)O[C@H](C)OC(=O)c1ccc2c(c1)cc(C(=O)NC1CCN(C(C)C)CC1)n2Cc1cc(-c2ccc(Cl)s2)on1`: the outcome was inactive.
Same read-out and setting: for `CN(C)C(=O)C1(N2CCCCC2)CCN(CC[C@@]2(c3ccc(Cl)c(Cl)c3)CN(C(=O)c3ccccc3)CCO2)CC1` the value was “inactive”; for `Cc1cc2c(cc1C(F)(F)F)N(C(=O)Nc1ccc(Oc3cccnc3C)nc1)CC2`, “inactive”; for `CCN(CC)C(=O)c1cc(S(=O)(=O)Cc2ccccc2)c(N2CCC(c3ccccc3)CC2)cc1N(CC)CCN(C)C`, “inactive”.
For `CCCCCCCCOC(=O)c1cc(O)c(O)c(O)c1`, the outcome was inactive.
Take `Clc1ccccc1C(c1ccccc1)(c1ccccc1)n1ccnc1`: the AC50 is 50 µM (active).
For `NC(=O)c1nc(-c2cccc(-c3cc(F)ccc3OCC(F)(F)C(F)(F)F)c2)n[nH]1`, the AC50 was 50 µM (active).
As to `O=c1[nH]sc2ccccc12`, the result was inactive.
`CC(=O)N1CCN(c2ccc(OC[C@H]3CO[C@](Cn4ccnc4)(c4ccc(Cl)cc4Cl)O3)cc2)CC1`: the half-maximal activity concentration (AC50) is 50 µM (active).
`O=C(Nc1ccc(Cl)cc1)Nc1ccc(Cl)c(Cl)c1`: the outcome was inactive.
In the case of `OC12N=C(c3ccccc3)SC1Cc1cc(Cl)ccc12` (stereo not given), the result was inactive.
For `CN(C[C@@H](CC[N+]12CCC(C3CCCCC3)(CC1)CC2)c1ccc(Cl)c(Cl)c1)C(=O)c1cc(C(F)(F)F)cc(C(F)(F)F)c1`, the AC50 was 66.3 µM (active).
Take `CC(C)(C)c1cc(/C=C2\SC(N)=NC2=O)cc(C(C)(C)C)c1O`: the result was inactive.
Same read-out and setting: the entry for `NCc1cccc(C2CCN(C(=O)c3ccc(C#Cc4ccccc4F)o3)CC2)c1` is “inactive”.

The values above are taken from PubChem BioAssay (EPA / NIEHS).
